Hits are enriched below; roughly 0.81% of the tested compounds scored in any of these assays.
NR2F2 inh: inhibitors of human COUP-TFII (NR2F2); 370,000 tested, 0.7% active; inhibition, % at 8.6 µM; AID 686940; P24468; HEK293T NGFI-A luciferase reporter, luminescence;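 active = inhibition above a per-plate cutoff, mean inhibition of test wells between control levels plus 3 SD, cut at about 38% in these data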;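 also: cells cotransfected with COUP-TFII expression vector driving the NGFI-A reporter; 0% = median of COUP-TF2 test wells and 100% = reporter-only cells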
Target sequence (P24468 whole entry, looked up): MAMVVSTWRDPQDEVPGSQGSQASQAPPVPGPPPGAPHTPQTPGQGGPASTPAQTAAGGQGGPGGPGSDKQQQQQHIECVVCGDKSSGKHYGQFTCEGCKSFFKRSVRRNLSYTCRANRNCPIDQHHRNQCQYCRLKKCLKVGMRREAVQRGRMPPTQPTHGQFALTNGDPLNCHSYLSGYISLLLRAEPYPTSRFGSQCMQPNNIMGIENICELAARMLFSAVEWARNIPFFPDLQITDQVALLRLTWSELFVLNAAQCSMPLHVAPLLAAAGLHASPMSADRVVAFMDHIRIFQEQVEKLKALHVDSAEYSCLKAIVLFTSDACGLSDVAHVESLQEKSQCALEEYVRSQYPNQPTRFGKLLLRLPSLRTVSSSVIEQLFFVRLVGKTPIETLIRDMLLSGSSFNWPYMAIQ
NCOA2 inhibitor: human SRC2 (NCOA2) inhibition. 370,000 tested, 0.17% active. HEK293 GAL4-SRC2 luciferase reporter, luminescence. inhibition, % at 9 µM;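 active = inhibition above the mean inhibition of all tested compounds plus 3 SD, set per campaign, cut at about 52% in these data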;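 also: 0% = DMSO treated cells and 100% = cells given Gossypol at 36 µM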
NR5A2 inv ag: inverse agonists of human LRH-1 (NR5A2) | HEK293T StAR-luciferase reporter, LRH-1 transfected, 24 h | inhibition, % at 3.6 µM | 360,000 tested, 0.13% active | AID 602396;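 active = inhibition above the mean inhibition of all tested compounds plus 3 SD, cut at about 73% in these data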;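 also: 0% = DMSO wells and 100% = reporter-only cells lacking LRH-1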
SRC1 inh: human NCOA1 inhibition; inhibition, % at 3.6 µM; 360,000 tested, 0.12% active; HEK293 GAL4-SRC1 luciferase reporter, luminescence; Q15788;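 active = inhibition above the campaign mean plus 3 SD, with each screening campaign given its own cutoff, cut at about 60% in these data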;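 also: 0% = DMSO treated cells and 100% = gossypol at 36 µM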
SRC3 inh: human NCOA3 inhibition | 360,000 tested, 0.17% active | HEK293 GAL4-SRC3 luciferase reporter, luminescence | inhibition, % at 3.6 µM | Q9Y6Q9;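 active = inhibition above a per-campaign cutoff, the mean of all compounds plus 3 SD, cut at about 60% in these data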;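 also: 0% = DMSO-treated cells and 100% = gossypol-treated cells at 36 µM; higher means less SRC3-driven luciferase light from the GAL4 reporter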
Gal4-VP16 ctr: VP16 inhibition counter-screen for COUP-TFII; inhibition, % at 8.5 µM; 2,500 tested, 25% active; HEK293 Gal4-VP16 luciferase reporter, luminescence; shares compounds with NR2F2 inh; AID 687007; in the data active = inhibition above about 13%
COUP-TFII conf: COUP-TFII (NR2F2) inhibition, confirmation assay. shares compounds with NR2F2 inh. HEK293 NGFI-A luciferase reporter, luminescence. inhibition, % at 8.5 µM. AID 687008. 2,500 tested, 45% active;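 active = mean inhibition over three repeats above a set limit taken from the earlier primary screen, cut at about 38% in these data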;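 also: 100% = cells given the luciferase reporter alone without the COUP-TF2 vector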
Numbers without * were called inactive; x = no result given.

SMILES | NR2F2 inh | NCOA2 inhibitor | NR5A2 inv ag | SRC1 inh | SRC3 inh | Gal4-VP16 ctr | COUP-TFII conf
Cc1ccc(-n2c(-c3ccc(Br)cc3)c[n+]3c2CCc2ccc4cccnc4c2-3)cc1 | 87.9* | -15.5 | 99.8* | 74.5* | 82.9* | 33.1* | 89.3*
CCc1cc2c(COC(=O)CCNS(=O)(=O)c3cccc(C(F)(F)F)c3)cc(=O)oc2cc1O | -2.2 | 14.9 | 8.2 | -15.0 | -4.8 | x | x
C=CCn1c(SCc2ccc(C(=O)Nc3nccs3)cc2)nnc1-c1ccc(C)c(Cl)c1 | 39.7* | 21.6 | -0.1 | -4.2 | 18.9 | -11.9 | 20.9
COc1ccc(C(=O)N2CCN(c3ccc([N+](=O)[O-])c(NCCc4ccc(OC)c(OC)c4)c3)CC2)cc1 | 39.1* | 17.9 | 35.3 | 22.8 | 32.0 | 12.1 | 88.8*
O=C(c1ccccc1)c1sc(N2CCCCCC2)nc1-c1ccccc1 | -10.6 | 18.6 | -3.7 | -2.9 | 15.6 | x | x
Cc1ccc(/C=C2/CNC/C(=C/c3ccc(C)cc3)C2=O)cc1 | 47.0* | -54.1 | 79.9* | 36.5 | 12.2 | 54.2* | 49.7*
Cc1cc(NC2CCCC2)n2nc(C)c(-c3ccccc3)c2n1 | 14.7 | -19.5 | 16.9 | -43.0 | -14.6 | x | x
CN(C)c1ccc(C(=O)/C=C/c2ccccc2)cc1 | -49.9 | -60.1 | -156.7 | -94.3 | -60.4 | x | x
Cn1nc(C(=O)OCC(=O)c2ccccc2)c2ccccc2c1=O | -7.4 | -24.0 | -22.4 | -10.1 | -9.5 | x | x
N=c1ccn(Cc2ccc(Cl)c(Cl)c2)cc1 | 49.4* | 15.8 | 8.8 | 5.5 | 2.9 | -6.3 | 12.0
Cc1nc2ccccc2n1/C(=N\S(=O)(=O)c1ccccc1)c1ccccc1 | -9.2 | 17.7 | 17.1 | 0.5 | -3.4 | x | x
CN(C(=O)c1ccc2c(c1)OCO2)C1CCCCC1 | 0.1 | -33.0 | -53.0 | -87.3 | -41.0 | x | x
C=CCNC(=S)N/N=C/c1ccc(C(F)(F)F)cc1 | 43.2* | 11.5 | 12.3 | 17.2 | 9.7 | -3.0 | 28.3
COc1cc2c(cc1OC)C(c1ccc(-c3ccc(Cl)cc3Cl)o1)=NCC2 | 62.1* | 17.9 | 42.2 | 23.1 | 22.4 | 0.1 | 42.1*
COc1ccc(OC)c(NC(=O)Cn2c(=O)n(CC(=O)NCc3ccco3)c(=O)c3ccccc32)c1 | 6.6 | -0.7 | 11.7 | 20.5 | 4.7 | x | x
CNc1oc(Cc2ccccc2)nc1S(=O)(=O)c1ccccc1 | x | x | -7.7 | 0.4 | -10.0 | x | x
COc1ccc(CCNC(=O)CCNC(=O)c2ccc([N+](=O)[O-])cc2)cc1 | 38.5* | 19.1 | 14.9 | 9.1 | 4.0 | 4.0 | 2.6
Cc1onc(-c2ccccc2)c1-c1ccnn1S(=O)(=O)c1ccc(Cl)cc1 | 21.8 | -5.5 | 16.3 | 17.8 | 16.8 | x | x
Cc1ccccc1C(=O)N1CCC(C(=O)Nc2ccc(C)c(S(=O)(=O)N3CCCCC3)c2)CC1 | 41.6* | 16.3 | 11.2 | -0.9 | 19.9 | -6.2 | 13.1
COc1cc(C(=O)N2Cc3cc4ccccc4nc3C2C)cc(OC)c1OC (centres undefined) | -1.3 | 3.4 | -22.5 | -15.4 | -9.1 | x | x
O=C(COc1ccc(Br)cc1Br)NC1CCCC1 | 47.2* | 17.0 | -22.9 | -53.1 | -35.1 | -122.6 | -3.1
O=[N+]([O-])c1ccc(N=Nc2c(Cl)cc(O)cc2Cl)cc1 | 64.3* | 3.1 | -34.2 | 18.8 | 53.2 | -72.8 | 48.8*
CC(=O)NC1C(=O)N(Cc2ccccc2)c2ccc(Br)cc21 (centres undefined) | 37.8* | 10.0 | 10.0 | -17.1 | 24.5 | 1.4 | 12.7
Cc1cc(=O)n2nc(N3CCC(C(=O)N4CCN(c5ccccc5)CC4)CC3)sc2n1 | -2.8 | -23.7 | 1.8 | -12.8 | 4.3 | x | x
COc1ccc2cc3cc(C(=O)Nc4cc(OC)c(OC)c(OC)c4)oc3nc2c1 | 49.5* | 24.1 | 45.7 | 63.0* | 44.6 | -5.6 | 18.6
CC1CCN(C(c2cc3cc4c(cc3[nH]c2=O)OCO4)c2nnnn2CC2CCCO2)CC1 (centres undefined) | x | x | 17.9 | 6.1 | 14.1 | x | x
CN(C)c1ccc(/C=N/NC(=O)C[n+]2ccccc2)cc1 | -2.1 | -28.6 | 19.6 | -36.1 | 11.9 | x | x
C#CCN(C[C@@H]1[C@@H](OC(=O)NCCCCCC)[C@@H](OC(=O)NCCCCCC)Cn2c(=O)ccc(=O)n21)S(=O)(=O)c1ccc(C)cc1 | 29.1 | 25.6 | 34.0 | 27.5 | 53.9 | x | x
Cc1cc(NC2CCCC2)n2ncc(-c3ccccc3)c2n1 | 47.5* | 34.0 | 36.4 | 31.3 | -2.0 | -20.5 | 51.8*
Cc1nc(N2N=C(c3ccc(Cl)cc3)CC2c2ccco2)sc1C(=O)N(C)C (centres undefined) | 2.2 | -2.6 | -103.1 | -52.2 | -37.1 | x | x
